Only a selection was taken, and hits are over-represented in it overall.
Tgondii IFNg = T. gondii growth inhibition with IFN-gamma, primary screen, cell-based. Toxoplasma gondii growth in IFN-gamma-treated host cells; hits give low values. activity change, negative = inhibition, % (test concentration not listed). hit rate 3.8% among 69,000. AID 1259416, 2018; in the data active means activity change below about -70%, passing the limit was not always enough;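 further: host cells are HeLa cells infected with Toxoplasma gondii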
* = called active by the depositor; i = inactive; ! = a repeat was not active.

SMILES	Tgondii IFNg
O=C(O)c1ccccc1Nc1cccc(C(F)(F)F)c1	-72.9*!
C=CCn1c2c(ccc1=O)CC(NS(=O)(=O)c1cn(C)cn1)CC2 (centres undefined)	-9.3
COCC1c2nnn(C)c2CCN1C(=O)Cc1ccc(F)cc1OC (centres undefined)	2.6
CC1CCN(c2nc(C(C)NCc3ccc4c(c3)OCCO4)cc(=O)[nH]2)CC1 (centres undefined)	0.2
CCOc1ccc(-c2cnc(-c3cnc(-c4ccccn4)nc3)[nH]2)cc1	-22.3
CCOC(=O)C(C)NC(=O)c1nc(-c2ccc(C)cc2)n2c1CCCCC2 (centres undefined)	-105.9*
O=C(CC1CCCC1)Nc1ccc2c(c1)CCC(=O)N2	4.8
Nc1ccccc1SCC(O)Cn1ccc2ccccc21 (centres undefined)	-44.9
Cc1nc(C)n(CCCNC(C)CO)n1 (centres undefined)	0.6
O=C(COC(=O)c1cc2ccccc2oc1=O)c1ccc(Cl)cc1Cl	4.4
CCc1c(C)nc2cc(C(C)(C)C)[nH]n2c1=O	-8.4
COc1ccc(NC(=O)c2nnn(Cc3nc(-c4ccc(OC(C)C)cc4)oc3C)c2C)c(OC)c1	-37.7
CS(=O)(=O)N1CCCn2c(nc(CNC(=O)CC3CC3)cc2=O)C1	-2.2
Cc1ccc(C(=O)Nc2ccc(Oc3cc4cnn(C)c4cc3-c3cn[nH]c3)c(F)c2)c(=O)n1-c1ccc(F)cc1	-73.6*
CCc1ccc(CNC(=O)c2nc(Nc3ccc(C)cc3)c3ccccc3n2)cc1	-54.6
COc1ccc(-c2nc(NCCc3cc(OC)ccc3OC)c3ccccc3n2)cc1	-40.7
O=C(Cn1ncc2c(N3CCOCC3)ncnc21)NCc1ccc(Br)cc1	-33.7
Nc1c(-c2nnc(-c3ccccc3)o2)sc2nc(-c3ccccc3)cc(-c3ccccc3)c12	-86.8*
NCCc1cccc(-c2cc(NCCO)nc3[nH]ccc23)c1	-10.1
COCCN(Cc1ccc2c(c1)n(C)c(=O)n2C)Cc1cnn2cccnc12	-7.8
CC1CCN(S(=O)(=O)c2ccc3c(ccc(=O)n3CC(=O)NCc3ccc(Cl)cc3)c2)CC1	-64.1
O=C(NC1CCCCCC1)c1nc(Nc2ccccc2)c2ccccc2n1	-85.1*
Cc1ccc(S(=O)(=O)Nc2ccc(C)cc2NS(=O)(=O)c2ccc(C)cc2)cc1	-22.9
CCN1c2cc(C)ccc2-n2cccc2C12CCN(C(=O)Nc1cc(Cl)ccc1OC)CC2	-115.5*
CN(Cc1ccncc1)Cc1cnn(-c2ccc(F)cc2)c1	-0.6
SMILES	Tgondii IFNg
COCC1(N(C)C(=O)CCNC(=O)c2ccc(F)cc2)CC1	-0.2
O=c1c(N=Nc2ccccc2)c(-c2ccccc2)[nH]n1-c1ccccc1	10.8
Cc1ccccc1C(=O)NN1C(=O)c2ccccc2C1=O	-30.9
Cc1ccc(-c2ccc(-c3ccn[nH]3)cc2)c(N)n1	-81.2*
Cc1nc(CCNC(=O)C2CCN(S(=O)(=O)c3ccc(F)c(Cl)c3)CC2)cs1	16.0
C=CCOCC1c2nnn(C)c2CCN1Cc1cnn(C)c1 (centres undefined)	34.6
CC(C)Oc1ccc(-c2cnc3c(-c4ccnc5ccccc45)cnn3c2)cc1	-75.7*
COc1cccc(C(=O)NCCC(=O)N2[C@@H]3CC[C@H]2CN(C)C(=O)C3)c1	-46.1
CCc1ccccc1NC(=O)CN1CCC2(CC1)N=C(c1ccc(Cl)cc1)C(=O)N2	52.0
CC(C)CC(=O)N1CCC(n2nnc3ccccc3c2=O)CC1	-46.0
COc1ccc(C2(C(=O)N3CCC(n4nc(-c5ccsc5)ccc4=O)CC3)CC2)cc1	-95.1*
OC1(c2cccnc2)CCN(c2ncc(-c3cccs3)c(-c3nccs3)n2)CC1	8.4
COc1ccc2c(c1)OCC(Cc1ccc(O)c(OC)c1)C2=O (centres undefined)	1.8
CC1CN(C(=O)c2nc3c(n2C(C)C)CCN(Cc2ccccc2)C3)CC(C)O1 (centres undefined)	-48.8
COCCn1nnnc1C(c1cccs1)N1CCN(c2cc(C)ccc2C)CC1 (centres undefined)	-95.0*
Cc1nc(C)c(C(=O)Nc2cnn(CC(=O)NCCc3ccccc3F)c2)s1	7.9
Cc1ccc(CC2(O)CC(C)N(C)CC2C)cc1 (centres undefined)	10.6
Cn1cnc2c(NCc3ccccc3)nc(NCCO)nc21	6.7
Cc1nc(-c2cc(S(=O)(=O)N3CCC(C)CC3)c(C)s2)sc1C	15.5
CCn1c(C2CCNCC2)nn(Cc2ncccn2)c1=O	-3.2
CCC(CC)C(=O)N1CCC2(CC1)Nc1ccc(C)c(C)c1-n1cccc12	21.2
Cc1ccc(-c2nc(Cn3nnc(C(=O)NCc4ccncc4)c3C)c(C)o2)cc1	72.1
O=S(=O)(c1ccc(Cl)s1)N1CCC2(CC1)NCCN=C2NCc1ccccc1F	0.3
CCC(=O)N1CCCC(C2C(=O)Nc3ccccc32)C1 (centres undefined)	0.8
COc1cc(NCc2cn3c(n2)CN(C(=O)C2CC2)CC3)ncn1	27.4
SMILES	Tgondii IFNg
CCOc1ccc(Nc2nc(-c3ccc(OC)cc3)nc3ccccc23)cc1	-42.6
CCOc1cccc2sc(NC(=O)c3nc4ccccc4n(C)c3=O)nc12	-22.2
CC(C)c1nnc(NC(=O)COc2ccc3c(c2)OCO3)s1	-84.6*
Cc1ccc(S(=O)(=O)NCCc2csc(-c3ccc(F)cc3)n2)cc1	-37.5
CCOc1ccc(C(=O)C2CCN(Cc3nnnn3C3CCCCC3)CC2)cc1	-4.1
COc1ccc(-c2nc(C)c(CCNS(=O)(=O)c3ccc(Cl)cc3)s2)cc1OC	i
COC(=O)C(Cc1c[nH]c2ccccc12)NC(=O)c1c(Cl)cccc1Cl (centres undefined)	29.4
CC1(C(=O)NCc2ccc(F)cc2F)CCN(C(=O)c2ccc(Br)cc2)CC1	-25.7
Cc1cc(N/N=C2\CCc3ccccc32)nc(-c2ccccc2O)n1	258.3
CC(C)n1c(SCC(=O)O)nc2ccccc21	28.9
COc1cc(C(=O)N2CCc3c([nH]c4ccccc34)C2c2ccc(Cl)cc2)cc(OC)c1OC (centres undefined)	0.5
CCC(C(=O)N1CCN(c2ncccn2)CC1)n1c2ccccc2c2cnn(C)c(=O)c21 (centres undefined)	-86.0*
COCc1ncc(CN2CCN(c3cccc(C(C)C)n3)CC2)cn1	5.7
Cc1ccc(N2CC(C(=O)NCCc3nc(C(C)(C)C)cs3)CC2=O)c(C)c1 (centres undefined)	6.5
Cc1cc(C(=O)Nc2ccc(N3CCOCC3)cc2)nn1C	218.6
O=C(C1CCC1)N1CC[C@H]2CN(Cc3ccc(Cl)cc3)S(=O)(=O)[C@@H]2CC1	-46.6
Cc1cc(C)n(Cc2nc(-c3ccc(NC(=O)c4ccc(Cl)cc4)cc3)oc2C)n1	1.8
Cc1ccc(C)c(NC(=O)C(=O)NCCc2csc(-c3cccc(F)c3)n2)c1	-101.4*
CN(C)C(=O)N1Cc2nc(C(=O)NCc3cccc(F)c3)oc2C1	7.2
Cc1noc(C)c1NC(=O)Nc1ccc2c(c1)C(=O)N([C@@H](C)CO)C[C@H](C)[C@H](CN(C)S(=O)(=O)c1cccs1)OCCCC[C@H](C)O2	311.8
O=C1CCc2cc(S(=O)(=O)N3CCCc4ccccc43)cc3c2N1CCC3	0.8
CCN1c2cc(C)ccc2-n2cccc2C12CCN(S(=O)(=O)c1ccccc1Cl)CC2	-78.0*
CCOc1ccc(OCC)c(S(=O)(=O)Oc2cccc3ccc(C)nc23)c1	-93.5*
Cc1ccc(S(=O)(=O)Cc2nc(-c3ccc(C(=O)NCc4cccnc4)cc3)oc2C)cc1	-113.4*!
